Over roughly 1,900 compounds, “excess over highest single agent (ExcessHSA) synergy score, 6x6 matrix” has its median near -83; the lowest 2% begin near -370. Only a selection was taken, and the lowest values are over-represented in it overall.
test system: NCI-H446; test: excess over highest single agent (ExcessHSA) synergy score, 6x6 matrix; higher = less synergy (more negative = stronger synergy); details: 72 h; CellTiter-Glo viability

Row | Compound | excess over highest single agent
1 | Cc1ccccn1.N.[Cl-].[Cl-].[Pt+2] + Cc1sc2c(c1C)C(c1ccc(Cl)cc1)=N[C@@H](CC(=O)OC(C)(C)C)c1nnc(C)n1-2 [NCGC00250412-19] | 123
2 | C[C@@H]1[C@@H](C(=O)C[C@H]2O[C@@H]3O[C@]4(C)CC[C@@H]5[C@H](C)CC[C@@H]([C@H]2C)[C@@]35OO4)O[C@@H]2O[C@]3(C)CC[C@H]4[C@H](C)CC[C@@H]1[C@@]24OO3 + Cc1sc2c(c1C)C(c1ccc(Cl)cc1)=N[C@@H](CC(=O)OC(C)(C)C)c1nnc(C)n1-2 [NCGC00250412-19] | -355
3 | Nc1ncnc2c1c(-c1cccc(OCc3ccccc3)c1)cn2C1CC(CN2CCC2)C1 (configuration not stated) + Cc1sc2c(c1C)C(c1ccc(Cl)cc1)=N[C@@H](CC(=O)OC(C)(C)C)c1nnc(C)n1-2 [NCGC00250412-19] | -56.6
4 | CN1c2cc(O)c(N=NC(N)=O)cc2CC1S(=O)(=O)O (configuration not stated) + Cc1sc2c(c1C)C(c1ccc(Cl)cc1)=N[C@@H](CC(=O)OC(C)(C)C)c1nnc(C)n1-2 [NCGC00250412-19] | -280
5 | C#CCN(C)CC1=Cc2ccccc2Oc2ccccc21 + Cc1sc2c(c1C)C(c1ccc(Cl)cc1)=N[C@@H](CC(=O)OC(C)(C)C)c1nnc(C)n1-2 [NCGC00250412-19] | -204
6 | CCOC(=O)C1=C(O)C(=O)N(Cc2ccccc2)C1 + Cc1sc2c(c1C)C(c1ccc(Cl)cc1)=N[C@@H](CC(=O)OC(C)(C)C)c1nnc(C)n1-2 [NCGC00250412-19] | -90.7
7 | COc1nccc(-c2c(-c3ccc(F)cc3)ncn2C2CCNCC2)n1 + Cc1sc2c(c1C)C(c1ccc(Cl)cc1)=N[C@@H](CC(=O)OC(C)(C)C)c1nnc(C)n1-2 [NCGC00250412-19] | -55.9
8 | Cc1ccc(NC(=O)c2ccc(CN3CCN(C)CC3)cc2)cc1Nc1nccc(-c2cccnc2)n1 + Cc1sc2c(c1C)C(c1ccc(Cl)cc1)=N[C@@H](CC(=O)OC(C)(C)C)c1nnc(C)n1-2 [NCGC00250412-19] | -176
9 | CNC(=O)N1N=C(c2ccc(N)cc2)c2cc3c(cc2CC1C)OCO3 (configuration not stated) + Cc1sc2c(c1C)C(c1ccc(Cl)cc1)=N[C@@H](CC(=O)OC(C)(C)C)c1nnc(C)n1-2 [NCGC00250412-19] | -19.1
10 | COc1cccc2c1[C@]13CCN(CC4CC4)[C@H](C2)[C@]1(OC)CCC(=O)C3 + Cc1sc2c(c1C)C(c1ccc(Cl)cc1)=N[C@@H](CC(=O)OC(C)(C)C)c1nnc(C)n1-2 [NCGC00250412-19] | -55
11 | Cc1ccc(C(=O)Nc2cccc(C(F)(F)F)c2)cc1-c1ccc2nc(NCCN3CCOCC3)ncc2c1 + Cc1sc2c(c1C)C(c1ccc(Cl)cc1)=N[C@@H](CC(=O)OC(C)(C)C)c1nnc(C)n1-2 [NCGC00250412-19] | -140
12 | N#Cc1c(N(CC(=O)O)CC(=O)O)sc(C(=O)O)c1CC(=O)O + Cc1sc2c(c1C)C(c1ccc(Cl)cc1)=N[C@@H](CC(=O)OC(C)(C)C)c1nnc(C)n1-2 [NCGC00250412-19] | -47.5
13 | Nc1ccc(C(=O)Nc2cccc(-c3nc(N4CCOCC4)c4oc5ncccc5c4n3)c2)cn1 + Cc1sc2c(c1C)C(c1ccc(Cl)cc1)=N[C@@H](CC(=O)OC(C)(C)C)c1nnc(C)n1-2 [NCGC00250412-19] | 98.4
14 | CCn1c(C(=O)N(C2CC2)C2CC2)cc2c3c(ncn3C)c(Nc3cc(C)n(C)n3)nc21 + Cc1sc2c(c1C)C(c1ccc(Cl)cc1)=N[C@@H](CC(=O)OC(C)(C)C)c1nnc(C)n1-2 [NCGC00250412-19] | 76.1
15 | CO[C@@H]1[C@H](N(C)C(=O)c2ccccc2)C[C@H]2O[C@]1(C)n1c3ccccc3c3c4c(c5c6ccccc6n2c5c31)C(=O)NC4=O + Cc1sc2c(c1C)C(c1ccc(Cl)cc1)=N[C@@H](CC(=O)OC(C)(C)C)c1nnc(C)n1-2 [NCGC00250412-19] | -113
16 | Cc1cnc(CNC(=O)c2c(=O)c3ccc(N4CCCN(C)CC4)nc3n3c2sc2ccccc23)cn1 + Cc1sc2c(c1C)C(c1ccc(Cl)cc1)=N[C@@H](CC(=O)OC(C)(C)C)c1nnc(C)n1-2 [NCGC00250412-19] | -259
17 | C[C@H]1[C@@H](O)O[C@@H]2O[C@@]3(C)CC[C@H]4[C@H](C)CC[C@@H]1[C@@]24OO3 + Cc1sc2c(c1C)C(c1ccc(Cl)cc1)=N[C@@H](CC(=O)OC(C)(C)C)c1nnc(C)n1-2 [NCGC00250412-19] | -199
18 | O=C(NCc1ccccc1)[C@H](Cc1ccccc1)NC(=O)[C@H]1O[C@@H]1C(=O)NCCc1ccc(O)cc1 + Cc1sc2c(c1C)C(c1ccc(Cl)cc1)=N[C@@H](CC(=O)OC(C)(C)C)c1nnc(C)n1-2 [NCGC00250412-19] | -10.6
19 | CC(C)Oc1cc(Nc2nc(N[C@@H](C)c3ccc(F)cn3)ncc2Cl)n[nH]1 + Cc1sc2c(c1C)C(c1ccc(Cl)cc1)=N[C@@H](CC(=O)OC(C)(C)C)c1nnc(C)n1-2 [NCGC00250412-19] | -396

Row | Compound | excess over highest single agent
20 | CNC(=O)c1ccc(-c2cnc3ncc(Cc4ccc5ncccc5c4)n3n2)cc1F + Cc1sc2c(c1C)C(c1ccc(Cl)cc1)=N[C@@H](CC(=O)OC(C)(C)C)c1nnc(C)n1-2 [NCGC00250412-19] | 48.7
21 | OC[C@H]1OC(O)C[C@@H](O)[C@@H]1O (some centres not stated) + Cc1sc2c(c1C)C(c1ccc(Cl)cc1)=N[C@@H](CC(=O)OC(C)(C)C)c1nnc(C)n1-2 [NCGC00250412-19] | -201
22 | CO[C@@H]1[C@H](N(C)C(=O)c2ccccc2)C[C@H]2O[C@]1(C)n1c3ccccc3c3c4c(c5c6ccccc6n2c5c31)C(=O)NC4 + Cc1sc2c(c1C)C(c1ccc(Cl)cc1)=N[C@@H](CC(=O)OC(C)(C)C)c1nnc(C)n1-2 [NCGC00250412-19] | -207
23 | Cn1cnc(=N)c2[nH]cnc21 + Cc1sc2c(c1C)C(c1ccc(Cl)cc1)=N[C@@H](CC(=O)OC(C)(C)C)c1nnc(C)n1-2 [NCGC00250412-19] | -164
24 | Cc1cc(Nc2nc(N[C@@H](C)c3ncc(F)cn3)ncc2Cl)[nH]n1 + Cc1sc2c(c1C)C(c1ccc(Cl)cc1)=N[C@@H](CC(=O)OC(C)(C)C)c1nnc(C)n1-2 [NCGC00250412-19] | -46
25 | O=C(O)c1ccc(Nc2ncc3c(n2)-c2ccc(Cl)cc2C(c2c(F)cccc2F)=NC3)cc1 + Cc1sc2c(c1C)C(c1ccc(Cl)cc1)=N[C@@H](CC(=O)OC(C)(C)C)c1nnc(C)n1-2 [NCGC00250412-19] | -157
26 | CN[C@@H]1C[C@H]2O[C@@](C)([C@@H]1OC)n1c3ccccc3c3c4c(c5c6ccccc6n2c5c31)C(=O)N[C@H]4O + Cc1sc2c(c1C)C(c1ccc(Cl)cc1)=N[C@@H](CC(=O)OC(C)(C)C)c1nnc(C)n1-2 [NCGC00250412-19] | -378
27 | c1cncc(CN2CCC(n3ncc4c(N5CCOCC5)nc(-c5ccc6[nH]ccc6c5)nc43)CC2)c1 + Cc1sc2c(c1C)C(c1ccc(Cl)cc1)=N[C@@H](CC(=O)OC(C)(C)C)c1nnc(C)n1-2 [NCGC00250412-19] | -140
28 | Oc1cccc(-c2nc(N3CCOCC3)c3oc4ncccc4c3n2)c1 + Cc1sc2c(c1C)C(c1ccc(Cl)cc1)=N[C@@H](CC(=O)OC(C)(C)C)c1nnc(C)n1-2 [NCGC00250412-19] | -410
29 | OC[C@@H](O)[C@@H](O)[C@@H](O)CO + Cc1sc2c(c1C)C(c1ccc(Cl)cc1)=N[C@@H](CC(=O)OC(C)(C)C)c1nnc(C)n1-2 [NCGC00250412-19] | -189
30 | Cc1cc(Nc2nc(N[C@@H](C)c3ccc(F)cc3)c(C#N)cc2F)n[nH]1 + Cc1sc2c(c1C)C(c1ccc(Cl)cc1)=N[C@@H](CC(=O)OC(C)(C)C)c1nnc(C)n1-2 [NCGC00250412-19] | -209
31 | Cc1cn2cc(C(=O)N(C)CCO)cc(N[C@@H]3CCOc4cccc(C)c43)c2n1 + Cc1sc2c(c1C)C(c1ccc(Cl)cc1)=N[C@@H](CC(=O)OC(C)(C)C)c1nnc(C)n1-2 [NCGC00250412-19] | 64.1
32 | O=C(O)C(=O)Nc1cccc(-c2nnn[nH]2)c1 + Cc1sc2c(c1C)C(c1ccc(Cl)cc1)=N[C@@H](CC(=O)OC(C)(C)C)c1nnc(C)n1-2 [NCGC00250412-19] | 42.8
33 | N#C/C(=C(/N)Sc1ccc(N)cc1)c1ccccc1C(F)(F)F + Cc1sc2c(c1C)C(c1ccc(Cl)cc1)=N[C@@H](CC(=O)OC(C)(C)C)c1nnc(C)n1-2 [NCGC00250412-19] | -146
34 | C=CCON=C(C[C@H]1O[C@@H]2O[C@]3(C)CC[C@@H]4[C@H](C)CC[C@@H]([C@H]1C)[C@@]24OO3)[C@H]1O[C@@H]2O[C@]3(C)CC[C@H]4[C@H](C)CC[C@@H]([C@@H]1C)[C@@]24OO3 + Cc1sc2c(c1C)C(c1ccc(Cl)cc1)=N[C@@H](CC(=O)OC(C)(C)C)c1nnc(C)n1-2 [NCGC00250412-19] | -427
35 | CCc1ccc(C(=O)Nc2cc(CN3CCN(C)CC3)cc(C(F)(F)F)c2)cc1C#Cc1cnc2ccnn2c1 + Cc1sc2c(c1C)C(c1ccc(Cl)cc1)=N[C@@H](CC(=O)OC(C)(C)C)c1nnc(C)n1-2 [NCGC00250412-19] | -7.02
36 | O=C(CCCCCCC(=O)Nc1cccnc1)NO + Cc1sc2c(c1C)C(c1ccc(Cl)cc1)=N[C@@H](CC(=O)OC(C)(C)C)c1nnc(C)n1-2 [NCGC00250412-19] | -276
37 | CCN1CCN(C(=O)Cc2ccc(Nc3ncc(F)c(Nc4ccc(C(=O)Nc5ccccc5Cl)cc4)n3)cc2)CC1 + Cc1sc2c(c1C)C(c1ccc(Cl)cc1)=N[C@@H](CC(=O)OC(C)(C)C)c1nnc(C)n1-2 [NCGC00250412-19] | -388

Source: the supplement of paper PMC10077471
